# From ChEMBL document CHEMBL2218924, “A broad activity screen in support of a chemogenomic map for kinase signalling research and drug discovery” (Biochem J, 2013)
# Target: Proto-oncogene tyrosine-protein kinase ROS (Homo sapiens) (UniProt P08922)
# Conditions: at 1 µM
# Sequence of Proto-oncogene tyrosine-protein kinase ROS (Homo sapiens) (P08922 whole entry): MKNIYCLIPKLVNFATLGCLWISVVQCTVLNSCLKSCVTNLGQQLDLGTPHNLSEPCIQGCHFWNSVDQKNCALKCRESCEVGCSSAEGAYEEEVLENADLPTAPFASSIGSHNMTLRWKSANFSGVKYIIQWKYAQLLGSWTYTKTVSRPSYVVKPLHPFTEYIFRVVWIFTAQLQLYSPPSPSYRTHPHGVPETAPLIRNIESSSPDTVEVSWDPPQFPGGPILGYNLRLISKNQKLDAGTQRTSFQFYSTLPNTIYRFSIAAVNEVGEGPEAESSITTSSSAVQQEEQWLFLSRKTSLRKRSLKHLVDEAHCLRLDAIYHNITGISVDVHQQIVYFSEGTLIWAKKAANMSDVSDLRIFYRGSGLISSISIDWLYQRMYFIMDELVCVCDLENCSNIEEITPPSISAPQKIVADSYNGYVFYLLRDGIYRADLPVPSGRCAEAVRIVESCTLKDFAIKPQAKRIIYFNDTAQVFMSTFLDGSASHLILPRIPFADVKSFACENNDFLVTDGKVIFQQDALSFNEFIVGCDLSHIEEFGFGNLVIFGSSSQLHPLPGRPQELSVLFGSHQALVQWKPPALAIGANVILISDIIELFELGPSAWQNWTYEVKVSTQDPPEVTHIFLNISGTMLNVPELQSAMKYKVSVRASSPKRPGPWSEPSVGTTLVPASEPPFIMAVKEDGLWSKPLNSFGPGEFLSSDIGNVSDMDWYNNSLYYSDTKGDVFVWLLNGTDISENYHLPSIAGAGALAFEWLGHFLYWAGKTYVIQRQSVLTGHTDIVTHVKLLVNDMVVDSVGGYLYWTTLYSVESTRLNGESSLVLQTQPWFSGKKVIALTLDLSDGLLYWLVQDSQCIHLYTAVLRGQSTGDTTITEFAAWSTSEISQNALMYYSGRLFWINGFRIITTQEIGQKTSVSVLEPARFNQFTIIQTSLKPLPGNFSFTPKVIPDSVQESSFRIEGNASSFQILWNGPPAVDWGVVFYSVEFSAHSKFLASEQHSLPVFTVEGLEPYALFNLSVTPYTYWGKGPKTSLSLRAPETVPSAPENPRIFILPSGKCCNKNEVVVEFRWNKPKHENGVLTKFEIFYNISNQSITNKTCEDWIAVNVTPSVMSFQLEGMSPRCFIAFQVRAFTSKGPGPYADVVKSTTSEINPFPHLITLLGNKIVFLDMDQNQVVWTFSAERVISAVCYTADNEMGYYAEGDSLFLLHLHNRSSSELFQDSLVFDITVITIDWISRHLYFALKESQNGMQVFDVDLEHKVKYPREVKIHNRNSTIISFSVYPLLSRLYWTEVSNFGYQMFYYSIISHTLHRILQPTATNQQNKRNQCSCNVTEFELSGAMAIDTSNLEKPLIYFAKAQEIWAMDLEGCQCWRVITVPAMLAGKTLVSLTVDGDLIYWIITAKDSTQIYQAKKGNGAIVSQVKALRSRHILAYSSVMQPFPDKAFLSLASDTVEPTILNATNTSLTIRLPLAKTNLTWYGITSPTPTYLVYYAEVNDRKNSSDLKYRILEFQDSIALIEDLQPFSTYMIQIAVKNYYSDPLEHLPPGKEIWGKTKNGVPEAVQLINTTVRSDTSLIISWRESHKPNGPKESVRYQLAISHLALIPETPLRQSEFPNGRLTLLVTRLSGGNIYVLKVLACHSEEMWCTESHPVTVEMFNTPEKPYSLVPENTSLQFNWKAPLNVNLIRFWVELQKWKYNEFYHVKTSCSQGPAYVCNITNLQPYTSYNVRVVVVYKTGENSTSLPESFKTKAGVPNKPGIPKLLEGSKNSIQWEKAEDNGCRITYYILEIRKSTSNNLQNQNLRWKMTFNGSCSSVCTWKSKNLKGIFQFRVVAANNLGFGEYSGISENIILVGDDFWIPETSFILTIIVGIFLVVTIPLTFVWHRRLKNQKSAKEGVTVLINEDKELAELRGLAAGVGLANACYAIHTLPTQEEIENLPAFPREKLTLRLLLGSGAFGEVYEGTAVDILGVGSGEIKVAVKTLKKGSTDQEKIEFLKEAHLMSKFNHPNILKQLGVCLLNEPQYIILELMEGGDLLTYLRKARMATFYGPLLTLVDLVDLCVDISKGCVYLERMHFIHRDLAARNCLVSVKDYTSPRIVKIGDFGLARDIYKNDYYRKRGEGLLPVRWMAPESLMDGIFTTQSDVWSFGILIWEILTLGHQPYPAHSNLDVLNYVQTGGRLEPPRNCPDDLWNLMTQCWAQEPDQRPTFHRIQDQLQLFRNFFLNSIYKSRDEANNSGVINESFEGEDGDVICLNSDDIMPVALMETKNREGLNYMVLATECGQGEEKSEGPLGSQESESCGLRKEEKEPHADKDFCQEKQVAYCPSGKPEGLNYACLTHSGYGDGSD
row,Structure (SMILES),residual activity
1,COc1cc2nccc(Oc3ccc(NC(=O)Nc4cc(C)on4)c(Cl)c3)c2cc1OC,24%
2,O=C(O)/C=C/c1cc(Br)c(Br)c(Br)c1Br,108%
3,COc1ccc(COc2ccc(Cc3cnc(N)nc3N)cc2OC)cc1,81%
4,O=C(c1ccccc1)c1ccc(N2CCOCC2)cc1O,96%
5,O=c1cc(N2CCNCC2)oc2c(-c3ccccc3)cccc12,97%
6,N#Cc1c(NC(=O)c2cccc3ccccc23)sc2c1CCCC2,93%

# Target: Proto-oncogene tyrosine-protein kinase ROS (Homo sapiens) (UniProt P08922)
# Conditions: at 10 µM
row,Structure (SMILES),residual activity
1,COc1cc2nccc(Oc3ccc(NC(=O)Nc4cc(C)on4)c(Cl)c3)c2cc1OC,16%
2,O=C(O)/C=C/c1cc(Br)c(Br)c(Br)c1Br,97%
3,O=C(c1ccccc1)c1ccc(N2CCOCC2)cc1O,98%
4,O=c1cc(N2CCNCC2)oc2c(-c3ccccc3)cccc12,91%
5,N#Cc1c(NC(=O)c2cccc3ccccc23)sc2c1CCCC2,96%

# Target: T1, Tyrosine-protein kinase receptor TYRO3 (Homo sapiens) (UniProt Q06418)
# T1 sequence (whole entry): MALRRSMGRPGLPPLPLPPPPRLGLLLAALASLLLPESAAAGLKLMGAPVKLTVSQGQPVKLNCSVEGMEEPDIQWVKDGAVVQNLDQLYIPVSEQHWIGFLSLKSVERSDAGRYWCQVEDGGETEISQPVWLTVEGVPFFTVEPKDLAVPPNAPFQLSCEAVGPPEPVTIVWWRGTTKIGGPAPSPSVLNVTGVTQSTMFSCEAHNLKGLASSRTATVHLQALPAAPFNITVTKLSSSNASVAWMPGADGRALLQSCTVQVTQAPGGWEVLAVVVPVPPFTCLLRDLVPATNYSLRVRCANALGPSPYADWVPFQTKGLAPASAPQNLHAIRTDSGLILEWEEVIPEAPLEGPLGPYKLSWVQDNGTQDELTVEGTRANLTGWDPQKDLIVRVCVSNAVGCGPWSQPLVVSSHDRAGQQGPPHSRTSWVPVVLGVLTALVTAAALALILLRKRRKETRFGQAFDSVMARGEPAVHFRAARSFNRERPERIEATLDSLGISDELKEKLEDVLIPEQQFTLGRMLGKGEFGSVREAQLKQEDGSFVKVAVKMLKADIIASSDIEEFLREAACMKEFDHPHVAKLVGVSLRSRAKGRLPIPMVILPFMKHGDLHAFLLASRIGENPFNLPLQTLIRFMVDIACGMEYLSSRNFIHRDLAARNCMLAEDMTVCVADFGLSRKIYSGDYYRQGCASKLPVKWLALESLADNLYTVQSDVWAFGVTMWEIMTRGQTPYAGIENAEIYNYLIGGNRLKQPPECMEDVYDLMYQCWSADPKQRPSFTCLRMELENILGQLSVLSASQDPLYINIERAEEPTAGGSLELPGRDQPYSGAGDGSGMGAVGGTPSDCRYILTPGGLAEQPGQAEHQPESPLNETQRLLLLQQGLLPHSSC
# Conditions: at 1 µM
row,Structure (SMILES),residual activity
1,COc1cc2nccc(Oc3ccc(NC(=O)Nc4cc(C)on4)c(Cl)c3)c2cc1OC,10%
2,CN([C@@H](Cc1ccc(OS(=O)(=O)c2cccc3cnccc23)cc1)C(=O)N1CCN(c2ccccc2)CC1)S(=O)(=O)c1cccc2cnccc12,118%
3,O=C(O)/C=C/c1cc(Br)c(Br)c(Br)c1Br,98%
4,COc1ccc2c(c1)c(C1=C(c3c[nH]c4ccccc34)C(=O)NC1=O)cn2CCCN(C)C,79%
5,Cc1cc(C)c(/C=C2\C(=O)Nc3ccccc32)[nH]1,68%
6,COc1ccc(-c2cnc3c(-c4ccsc4)cnn3c2)cc1,95%
7,Oc1cccc(-c2nc(N3CCOCC3)c3oc4ncccc4c3n2)c1,82%
8,COc1ccc(CNC(=O)Nc2ncc([N+](=O)[O-])s2)cc1,106%
9,CC(C)N(CCC(=O)c1ccc2ccccc2c1)Cc1ccccc1,84%
10,CCN(CC)CCNC(=O)c1c(C)[nH]c(/C=C2\C(=O)Nc3ccc(Cl)cc32)c1C,24%
11,O=c1cc(N2CCNCC2)oc2c(-c3ccccc3)cccc12,94%
12,N#C/C(=C1/Nc2ccccc2S1)c1ccnc(NCCc2cccnc2)n1,97%
13,CN(C)S(=O)(=O)c1ccc2c(c1)/C(=C/c1cc3c([nH]1)CCCC3)C(=O)N2,67%

# Target: T1, Tyrosine-protein kinase receptor TYRO3 (Homo sapiens)
# Conditions: at 10 µM
row,Structure (SMILES),residual activity
1,COc1cc2nccc(Oc3ccc(NC(=O)Nc4cc(C)on4)c(Cl)c3)c2cc1OC,8%
2,COc1cc2c(cc1OC)-c1n[nH]c(Nc3cccc(F)c3)c1C2,50%
3,O=C(O)/C=C/c1cc(Br)c(Br)c(Br)c1Br,106%
4,COc1ccc2c(c1)c(C1=C(c3c[nH]c4ccccc34)C(=O)NC1=O)cn2CCCN(C)C,76%
5,O=C1Cc2c([nH]c3ccc(Br)cc23)-c2ccccc2N1,83%
6,O=C1Nc2ccccc2/C1=C\c1c(Cl)[nH]c2ccccc12,67%
7,Cc1cc(C)c(/C=C2\C(=O)Nc3ccccc32)[nH]1,62%
8,COc1ccc(-c2cnc3c(-c4ccsc4)cnn3c2)cc1,93%
9,Oc1cccc(-c2nc(N3CCOCC3)c3oc4ncccc4c3n2)c1,93%
10,COc1ccc(CNC(=O)Nc2ncc([N+](=O)[O-])s2)cc1,108%
11,CCN(CC)CCNC(=O)c1c(C)[nH]c(/C=C2\C(=O)Nc3ccc(Cl)cc32)c1C,-1%
12,O=c1cc(N2CCNCC2)oc2c(-c3ccccc3)cccc12,96%
13,N#Cc1c(NC(=O)c2cccc3ccccc23)sc2c1CCCC2,92%
14,N#C/C(=C1/Nc2ccccc2S1)c1ccnc(NCCc2cccnc2)n1,74%
15,CN(C)S(=O)(=O)c1ccc2c(c1)/C(=C/c1cc3c([nH]1)CCCC3)C(=O)N2,69%

# Target: Ribosomal protein S6 kinase alpha-1 (Homo sapiens) (UniProt Q15418)
# Conditions: at 1 µM
# Sequence of Ribosomal protein S6 kinase alpha-1 (Homo sapiens) (Q15418 whole entry): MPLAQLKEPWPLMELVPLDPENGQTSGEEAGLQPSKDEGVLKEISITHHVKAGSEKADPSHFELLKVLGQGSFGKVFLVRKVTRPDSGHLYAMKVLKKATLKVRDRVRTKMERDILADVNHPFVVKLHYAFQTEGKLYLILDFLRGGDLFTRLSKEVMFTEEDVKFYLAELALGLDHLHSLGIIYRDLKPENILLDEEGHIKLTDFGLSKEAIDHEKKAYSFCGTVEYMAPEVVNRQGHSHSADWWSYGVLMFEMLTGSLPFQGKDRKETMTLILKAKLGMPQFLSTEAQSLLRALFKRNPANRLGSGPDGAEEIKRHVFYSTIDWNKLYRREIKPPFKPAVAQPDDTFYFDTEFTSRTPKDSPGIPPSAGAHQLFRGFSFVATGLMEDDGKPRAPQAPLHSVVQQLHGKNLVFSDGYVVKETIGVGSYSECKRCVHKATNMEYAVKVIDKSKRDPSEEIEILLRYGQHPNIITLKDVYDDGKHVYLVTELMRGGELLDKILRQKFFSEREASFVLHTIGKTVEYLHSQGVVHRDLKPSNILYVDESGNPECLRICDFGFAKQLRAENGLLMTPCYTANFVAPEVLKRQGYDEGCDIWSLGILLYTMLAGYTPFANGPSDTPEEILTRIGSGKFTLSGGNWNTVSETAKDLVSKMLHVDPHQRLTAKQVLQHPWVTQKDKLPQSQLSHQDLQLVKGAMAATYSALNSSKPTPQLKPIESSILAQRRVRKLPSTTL
row,Structure (SMILES),residual activity
1,COc1cc2nccc(Oc3ccc(NC(=O)Nc4cc(C)on4)c(Cl)c3)c2cc1OC,105%
2,O=S(=O)(NCCNC/C=C/c1ccc(Br)cc1)c1cccc2cnccc12,53%
3,O=C1NC(=O)C(c2cn(CCCn3ccnc3)c3ccccc23)=C1Nc1ccccc1,8%
4,COc1cc2c(cc1OC)-c1n[nH]c(Nc3cccc(F)c3)c1C2,112%
5,Fc1ccc(-c2nc3n(c2-c2ccncc2)CCS3)cc1,73%
6,NCCNc1ncc(C(N)=O)c(Nc2cccc(C(F)(F)F)c2)n1,116%
7,O=C(O)/C=C/c1cc(Br)c(Br)c(Br)c1Br,110%
8,COc1ccc2c(c1)c(C1=C(c3c[nH]c4ccccc34)C(=O)NC1=O)cn2CCCN(C)C,6%
9,O=C(Nc1ccc(Cl)cc1)c1ccccc1NCc1ccncc1,129%
10,O=C1Cc2c([nH]c3ccc(Br)cc23)-c2ccccc2N1,78%
11,COc1ccc(COc2ccc(Cc3cnc(N)nc3N)cc2OC)cc1,131%
12,Cc1cc(C)c(/C=C2\C(=O)Nc3ccccc32)[nH]1,51%
13,O=C(c1ccccc1)c1ccc(N2CCOCC2)cc1O,96%
14,Oc1cccc(-c2nc(N3CCOCC3)c3oc4ncccc4c3n2)c1,141%
15,COc1ccc(CNC(=O)Nc2ncc([N+](=O)[O-])s2)cc1,136%
16,CCN(CC)CCNC(=O)c1c(C)[nH]c(/C=C2\C(=O)Nc3ccc(Cl)cc32)c1C,11%
17,O=c1cc(N2CCNCC2)oc2c(-c3ccccc3)cccc12,124%
18,O=C1NC(=O)C(c2c[nH]c3ccccc23)=C1c1c[nH]c2ccccc12,22%
19,CN(C)S(=O)(=O)c1ccc2c(c1)/C(=C/c1cc3c([nH]1)CCCC3)C(=O)N2,95%
20,O=C1NC(=O)C(c2cn(CCCO)c3ncccc23)=C1c1cnccn1,98%
